In PubChem BioAssay (NCATS):
Results filed as inconclusive are left out. A call without a number means that no potency is given here. A number with no mark means an inactive call. Active and inactive are the calls of the source. Calls follow the shape of the dose curve; as a rule, active = well fitted curve in the direction sought with a large enough effect; inconclusive = small, poorly fitted or top-dose-only effect, or another doubt; inactive = no such curve, though single readings can be large; an effect the other way counts as inactive or inconclusive.

How the values were obtained:
[1] = molecular target: Rap guanine nucleotide exchange factor 3 (Homo sapiens) (UniProt O95398); assay: Confirmatory qHTS for agonist of cAMP-regulated guanine nucleotide exchange factor 3 (EPAC1) (AID 1645881);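 also: EPAC1 catalysed release of BODIPY-GDP from Rap1B seen as fluorescence loss; nearly all actives have a fitted effect of over 75% in size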
[2] = molecular target: Rap guanine nucleotide exchange factor 4 (Homo sapiens) (UniProt Q8WZA2); assay: Confirmatory qHTS for agonist of cAMP-regulated guanine nucleotide exchange factor 4 (EPAC2) (AID 1645884);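 also: nucleotide exchange releases bodipy-GDP from Rap1 and this lowers its fluorescence; nearly all actives have a fitted effect of over 65% in size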
[3] = molecular target: Rap guanine nucleotide exchange factor 4 (Homo sapiens) (UniProt Q8WZA2); assay: Confirmatory qHTS for antagonist of cAMP-regulated guanine nucleotide exchange factor 4 (EPAC2) (AID 1645885); also: nearly all actives have a fitted effect of over 25% in size; also: potency is read from the fitted curve at half-maximal effect
[4] = molecular target: Rap guanine nucleotide exchange factor 3 (Homo sapiens) (UniProt O95398); assay: Counterscreen qHTS for antagonist of cAMP-regulated guanine nucleotide exchange factor 3 (EPAC1) (AID 1645888);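 also: fluorescence loss as bound BODIPY-GDP is released from Rap1B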
Method in brief: (§1)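 Rap1B–BODIPY-GDP (250 nM) with 50 uM GDP; compounds pin-transferred to 9.74 nM–152 uM final (activator) or from 7.32 nM upwards (inhibitor). Fluorescence Ex/Em 480/540 nm read at 5 and 30 min, then after adding cAMP or buffer, at room temperature.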

[5] = molecular target: Rap guanine nucleotide exchange factor 3 (Homo sapiens) (UniProt O95398); assay: Counterscreen qHTS for agonist of cAMP-regulated guanine nucleotide exchange factor 3 (EPAC1) (AID 1645889); also: nearly all actives have a fitted effect of over 40% in size
Method in brief: as §1

Chain of Rap guanine nucleotide exchange factor 4 (Homo sapiens) (Q8WZA2 whole entry, looked up): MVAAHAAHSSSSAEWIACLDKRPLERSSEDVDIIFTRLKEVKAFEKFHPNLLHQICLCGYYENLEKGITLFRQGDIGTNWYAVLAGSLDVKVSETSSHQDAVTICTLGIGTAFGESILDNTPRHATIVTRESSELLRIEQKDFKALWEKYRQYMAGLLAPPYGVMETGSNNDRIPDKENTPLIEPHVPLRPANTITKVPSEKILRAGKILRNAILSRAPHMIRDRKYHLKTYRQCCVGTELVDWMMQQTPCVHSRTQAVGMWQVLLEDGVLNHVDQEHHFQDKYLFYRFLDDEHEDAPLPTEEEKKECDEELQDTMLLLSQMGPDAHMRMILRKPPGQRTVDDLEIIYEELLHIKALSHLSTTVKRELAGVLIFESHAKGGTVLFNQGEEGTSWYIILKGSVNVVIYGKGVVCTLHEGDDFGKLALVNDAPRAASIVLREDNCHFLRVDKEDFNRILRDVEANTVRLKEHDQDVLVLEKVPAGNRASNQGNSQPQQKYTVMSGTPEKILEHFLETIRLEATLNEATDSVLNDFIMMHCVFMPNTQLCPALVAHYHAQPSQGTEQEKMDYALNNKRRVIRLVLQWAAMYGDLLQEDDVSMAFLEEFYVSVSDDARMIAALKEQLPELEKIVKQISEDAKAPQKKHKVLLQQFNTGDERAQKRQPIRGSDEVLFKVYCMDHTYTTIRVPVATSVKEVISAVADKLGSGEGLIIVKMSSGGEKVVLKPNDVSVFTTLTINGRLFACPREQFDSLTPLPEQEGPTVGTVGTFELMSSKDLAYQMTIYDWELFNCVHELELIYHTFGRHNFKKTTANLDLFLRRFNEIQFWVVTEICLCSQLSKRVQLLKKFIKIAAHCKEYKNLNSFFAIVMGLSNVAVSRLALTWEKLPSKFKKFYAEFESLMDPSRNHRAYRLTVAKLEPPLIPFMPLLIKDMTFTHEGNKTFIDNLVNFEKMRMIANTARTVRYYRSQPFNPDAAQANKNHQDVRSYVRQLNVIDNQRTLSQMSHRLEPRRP
Chain of Rap guanine nucleotide exchange factor 3 (Homo sapiens) (O95398 whole entry, looked up): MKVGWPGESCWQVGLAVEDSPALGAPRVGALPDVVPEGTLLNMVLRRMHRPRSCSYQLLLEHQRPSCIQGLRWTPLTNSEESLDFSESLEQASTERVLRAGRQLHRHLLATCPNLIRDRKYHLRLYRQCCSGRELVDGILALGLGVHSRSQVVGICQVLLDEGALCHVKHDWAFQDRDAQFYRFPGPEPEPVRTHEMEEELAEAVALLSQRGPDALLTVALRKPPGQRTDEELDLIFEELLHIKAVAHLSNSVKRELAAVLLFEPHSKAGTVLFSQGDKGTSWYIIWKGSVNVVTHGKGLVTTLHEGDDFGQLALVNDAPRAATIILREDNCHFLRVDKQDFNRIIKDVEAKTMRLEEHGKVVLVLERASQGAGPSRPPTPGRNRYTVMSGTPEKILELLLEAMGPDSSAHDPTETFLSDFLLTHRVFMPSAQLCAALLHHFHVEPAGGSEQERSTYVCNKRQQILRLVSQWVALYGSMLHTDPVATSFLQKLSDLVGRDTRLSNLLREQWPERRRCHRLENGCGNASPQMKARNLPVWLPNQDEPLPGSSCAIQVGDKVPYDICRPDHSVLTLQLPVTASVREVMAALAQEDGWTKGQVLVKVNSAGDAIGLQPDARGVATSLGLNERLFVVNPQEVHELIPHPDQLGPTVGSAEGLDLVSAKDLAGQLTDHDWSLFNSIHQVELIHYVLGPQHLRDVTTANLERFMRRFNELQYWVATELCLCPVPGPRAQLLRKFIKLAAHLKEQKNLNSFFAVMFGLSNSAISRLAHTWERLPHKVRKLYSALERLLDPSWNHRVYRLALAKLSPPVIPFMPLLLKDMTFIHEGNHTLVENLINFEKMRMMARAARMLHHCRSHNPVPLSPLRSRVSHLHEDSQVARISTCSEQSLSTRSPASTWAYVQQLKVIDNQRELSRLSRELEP

Row | SMILES | Potency [1] | Potency [2] | Potency [3] | Potency [4] | Potency [5] | activation [2] | activity change, negative = inhibition [4] | activation [5] | outcome [3]
1 | O=C(Nc1nc2ccccc2[nH]1)C1CCN(S(=O)(=O)c2cccs2)CC1 | inactive | inactive | inactive | inactive | inactive | – | – | – | –
2 | CCN=C1S/C(=C\c2ccc(-c3cccc(C(=O)O)c3)o2)C(=O)N1CC | inactive | inactive | inactive | inactive | inactive | – | – | – | –
3 | CC1=C(C(=O)OC2CCCCCC2)C(c2c(Cl)cccc2Cl)CC(=O)N1 (stereo not given) | inactive | inactive | inactive | inactive | inactive | – | – | – | –
4 | CCN(CC)C(=O)CSc1nnc(-c2cccs2)n1Cc1ccco1 | inactive | inactive | inactive | inactive | inactive | – | – | – | –
5 | CCC(=C(c1ccc(OC)cc1)c1ccc(OC)cc1)c1cn(CC(O)CN2CCN(C)CC2)c2ccccc12 (stereo not given) | inactive | – | inactive | – | – | 8.96% [at 17.1 µM, percent relative to cAMP agonist control] | -21.5% [at 30.8 µM] | 25.5% [at 30.8 µM] | –
6 | Cc1ccc(C)c(-c2ccc(=O)n(Cc3ccc(F)cc3Cl)n2)c1 | inactive | inactive | inactive | inactive | inactive | – | – | – | –
7 | CCOc1cc(/C=N/NC(=O)CSc2nncn2C)ccc1OC(=O)c1ccc(Cl)cc1 | inactive | – | inactive | – | – | 6.27% [at 17.1 µM, percent relative to cAMP agonist control] | 0.431% [at 30.8 µM] | 9.31% [at 30.8 µM] | –
8 | CC[C@@H]1CC=C[C@H]2[C@H]1C(=O)N(Cc1ccccc1)[C@H]2c1ccc(C(F)(F)F)cc1 | inactive | inactive | inactive | inactive | inactive | – | – | – | –
9 | Cc1ccc(OCC(=O)Nc2ccc(N3CCCC3)cc2)cc1C | inactive | inactive | inactive | inactive | inactive | – | – | – | –
10 | CC(=O)N1CCN(Cc2cc(=O)oc3ccc4ccccc4c23)CC1 | inactive | – | inactive | – | – | 4.37% [at 17.1 µM, percent relative to cAMP agonist control] | 9.94% [at 30.8 µM] | 27.9% [at 30.8 µM] | –
11 | CC(C)(C)C(=O)NC(Nc1cccc2cccnc12)C(Cl)(Cl)Cl (stereo not given) | inactive | – | inactive | – | – | 7.17% [at 17.1 µM, percent relative to cAMP agonist control] | -6% [at 30.8 µM] | 21.1% [at 30.8 µM] | –
12 | C=CCc1ccccc1OCc1nc2ccccc2n1CC | inactive | inactive | inactive | inactive | inactive | – | – | – | –
13 | CCOC(=O)C1=C(N)Oc2cc(O)ccc2C1c1ccccc1 (stereo not given) | inactive | – | inactive | – | – | -4.25% [at 17.1 µM, percent relative to cAMP agonist control] | -7.53% [at 30.8 µM] | 10.8% [at 30.8 µM] | –
14 | Cc1ccccc1NC(=O)CN1C(=O)N/C(=C\c2ccccc2OCc2ccc(C(=O)O)cc2)C1=O | inactive | inactive | 53.6 µM (active) | inactive | inactive | – | – | – | –
15 | Cc1c(N=Cc2cc(Br)cc(Br)c2O)cccc1C(=O)O | inactive | – | inactive | – | – | -1.44% [at 17.1 µM, percent relative to cAMP agonist control] | -0.566% [at 30.8 µM] | 3.4% [at 30.8 µM] | –
16 | CC(C)Cn1nc(NS(=O)(=O)c2cccc3nonc23)c2cc3ccccc3nc21 | inactive | inactive | inactive | inactive | inactive | – | – | – | –
17 | O=C(NN1C(=O)/C(=C/C=C/c2ccco2)SC1=S)c1ccncc1 | inactive | inactive | inactive | inactive | inactive | – | – | – | –
18 | CS(=O)(=O)N1CCN(c2ccc([N+](=O)[O-])c(NCc3ccc(Cl)cc3)c2)CC1 | inactive | – | inactive | – | – | -0.717% [at 17.1 µM, percent relative to cAMP agonist control] | -6.75% [at 30.8 µM] | 12% [at 30.8 µM] | –
19 | CC(=O)Nc1ccc(S(=O)(=O)Nc2nc3ccccc3nc2-n2ccc(=NC(=O)c3ccccc3)cc2)cc1 | inactive | – | inactive | – | – | -0.645% [at 17.1 µM, percent relative to cAMP agonist control] | -23.7% [at 30.8 µM] | 5.94% [at 30.8 µM] | –
20 | Cc1cccc(C(=O)c2c(N)sc3c2CCCC3)c1 | inactive | – | inactive | – | – | -0.129% [at 17.1 µM, percent relative to cAMP agonist control] | -3.46% [at 30.8 µM] | 9.69% [at 30.8 µM] | –
21 | O=C1NC(=O)/C(=C/c2ccc(-c3cc(C(=O)O)ccc3Cl)o2)S1 | inactive | – | inactive | – | – | 7.65% [at 17.1 µM, percent relative to cAMP agonist control] | 4.91% [at 30.8 µM] | 8.4% [at 30.8 µM] | –

Row | SMILES | Potency [1] | Potency [2] | Potency [3] | Potency [4] | Potency [5] | activation [2] | activity change, negative = inhibition [4] | activation [5] | outcome [3]
22 | Cc1ccc(C)c(CSC2=NC(C)(C)Nc3ccccc32)c1 | inactive | inactive | – | inactive | inactive | – | – | – | inactive [at 12.7 µM]
23 | CCCCC(CC)C(=O)Oc1ccc(O)c(C(C)(C)C)c1 (stereo not given) | inactive | – | inactive | – | – | -3.79% [at 17.1 µM, percent relative to cAMP agonist control] | 0.29% [at 30.8 µM] | -16.7% [at 30.8 µM] | –
24 | CCOC(=O)C(C)Sc1nc(-c2ccco2)cc(C(F)(F)F)c1C#N (stereo not given) | inactive | – | inactive | – | – | 0.901% [at 17.1 µM, percent relative to cAMP agonist control] | -10.8% [at 30.8 µM] | 0.691% [at 30.8 µM] | –
25 | Cn1cc(S(=O)(=O)Nc2cccc(F)c2)c(=O)n(C)c1=O | inactive | – | inactive | – | – | 0% [at 17.1 µM, percent relative to cAMP agonist control] | -13.5% [at 30.8 µM] | -7.11% [at 30.8 µM] | –
26 | O=c1[nH]n2c(=O)c3c([nH]c2c1N=Nc1cccc(Cl)c1)CCCC3 | inactive | – | inactive | – | – | -16.2% [at 17.1 µM, percent relative to cAMP agonist control] | -25.4% [at 30.8 µM] | -2.93% [at 30.8 µM] | –
27 | CSc1cccc(NC(=O)Cn2nnc(C(=O)NCCc3ccccc3)c2N)c1 | inactive | inactive | – | inactive | inactive | – | – | – | inactive [at 12.7 µM]
28 | COc1ccccc1-n1c(C)c(C(=O)O)c2cc(OC)c3ccccc3c21 | inactive | inactive | 47.8 µM (active) | inactive | inactive | – | – | – | –
29 | CC(=O)NS(=O)(=O)c1ccc(Nc2ccc([N+](=O)[O-])c3nonc23)cc1 | inactive | – | inactive | – | – | 14.6% [at 17.1 µM, percent relative to cAMP agonist control] | -18.4% [at 30.8 µM] | 1.5% [at 30.8 µM] | –
30 | COc1ccc(S(=O)(=O)Nc2ccccc2SC)cc1C | inactive | inactive | 10.7 µM (active) | inactive | inactive | – | – | – | –
31 | COC(=O)c1ccc2nc(-c3ccco3)c(Cc3ccc(OC)cc3C)n2c1 | inactive | inactive | inactive | inactive | inactive | – | – | – | –
32 | COc1cc(O)c(C(CC(=O)N2CCCC(C)C2)c2ccc3c(c2)OCO3)c(OC)c1 (stereo not given) | inactive | – | inactive | – | – | -10.6% [at 17.1 µM, percent relative to cAMP agonist control] | -20% [at 30.8 µM] | 13.2% [at 30.8 µM] | –
33 | CCc1ccc(N=C2NC(=O)/C(=C/c3cc(Br)c(OCC(=O)O)c(OC)c3)S2)cc1 | inactive | – | inactive | – | – | -6.04% [at 17.1 µM, percent relative to cAMP agonist control] | -19.5% [at 30.8 µM] | 15.5% [at 30.8 µM] | –
34 | N#Cc1c(-c2ccccc2)c(C#N)c2nc3ccccc3n2c1N | inactive | inactive | 84.9 µM (active) | inactive | inactive | – | – | – | –
35 | O=C(O)C(Cc1c[nH]c2ccccc12)NS(=O)(=O)c1cccc(Cl)c1Cl (stereo not given) | inactive | inactive | inactive | inactive | inactive | – | – | – | –
36 | O=C(c1ccc2c(c1)CCCC2)N1CCN(c2nc3ccc(F)cc3s2)CC1 | inactive | inactive | inactive | inactive | inactive | – | – | – | –
37 | O=C(O)c1ccccc1NC(c1ccccc1)c1ccc(Cl)cc1 (stereo not given) | inactive | inactive | inactive | inactive | inactive | – | – | – | –
38 | COc1cc(Cl)cc(/C=N\NC(=O)c2ccc3c(c2)OCO3)c1O | inactive | inactive | inactive | inactive | inactive | – | – | – | –
39 | CCOC(=O)c1c(C)oc2nc(C)nc(N(CC(C)C)CC(C)C)c12 | inactive | inactive | inactive | inactive | inactive | – | – | – | –
40 | C#Cc1ccc([C@@H]2C=C(C(=O)NCc3ccccc3)O[C@H](OCc3ccc(CO)cc3)C2)cc1 | inactive | inactive | inactive | inactive | inactive | – | – | – | –
41 | O=C(NNc1cc(Br)c(O)c(Br)c1)c1ccccc1 | inactive | – | inactive | – | – | -6.77% [at 17.1 µM, percent relative to cAMP agonist control] | -6.86% [at 30.8 µM] | 11.6% [at 30.8 µM] | –
42 | CCOC(=O)c1ccc2c(c1)C1C=CCC1C(C(=O)OCC)N2 (stereo not given) | inactive | – | inactive | – | – | 4.17% [at 17.1 µM, percent relative to cAMP agonist control] | -1.12% [at 30.8 µM] | 32.7% [at 30.8 µM] | –
